In PubChem BioAssay (NCI):
Compounds without any hit were thinned out: in the full panel of roughly 83,000, 20% have a hit.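 Results are percent growth after 48 hours of single-concentration exposure. 100 means growth as in untreated cells, lower positive values show inhibition; negative values down to -100 show cell death.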 Unmarked numbers belong to inactive results. Activity calls are given as the source filed them. How the source made its calls: active means growth percent below 10; inactive means the rest.

How the values were obtained:
Assay in all cases: NCI-60 one-dose screen, 48 h (100 = growth as untreated, 0 = no growth, -100 = all killed)
Settings in all cases: 10 µM unless noted
SR leukemia = test system: SR leukemia
RPMI-8226 leukemia = test system: RPMI-8226 leukemia
OVCAR-8 ovarian = test system: OVCAR-8 ovarian
OVCAR-5 ovarian = test system: OVCAR-5 ovarian
OVCAR-4 ovarian = test system: OVCAR-4 ovarian
SK-OV-3 ovarian = test system: SK-OV-3 ovarian
IGROV1 ovarian = test system: IGROV1 ovarian
OVCAR-3 ovarian = test system: OVCAR-3 ovarian
HS 578T breast = test system: HS 578T breast
NCI/ADR-RES ovarian = test system: NCI/ADR-RES ovarian

Compound | growth (SR leukemia) | growth (RPMI-8226 leukemia) | growth (OVCAR-8 ovarian) | growth (OVCAR-5 ovarian) | growth (OVCAR-4 ovarian) | growth (SK-OV-3 ovarian) | growth (IGROV1 ovarian) | growth (OVCAR-3 ovarian) | growth (HS 578T breast) | growth (NCI/ADR-RES ovarian)
O=C1c2cc3c(cc2-c2c1c1ccc(Cl)cc1c(=O)n2C[C@H](O)[C@@H](O)[C@H](O)CO)OCO3 | 0.866% (active) | 0.957% (active) | 1.03% (active) | -2.44% (active) | 18.6% | -23.1% (active) | 9.99% (active) | -10.4% (active) | 11.3% | 7.03% (active)
O=C1CCCC=CC[C@H]2C=C(Cl)C(=O)C2=CC[C@H](CCCCC(F)(F)F)OC(=O)CCCC=CC[C@H]2C=C(Cl)C(=O)C2=CC[C@H](CCCCC(F)(F)F)OC(=O)CCCC=CC[C@H]2C=C(Cl)C(=O)C2=CC[C@H](CCCCC(F)(F)F)O1 | 11.6% [6.25 µM] | 4.9% [6.25 µM] (active) | 8.78% [6.25 µM] (active) | 140% [6.25 µM] | 68.7% [6.25 µM] | 119% [6.25 µM] | 43.7% [6.25 µM] | 14.3% [6.25 µM] | 81.9% [6.25 µM] | 97.6% [6.25 µM]
CC(C)(C)c1[nH]nc2c1C(c1cc3ccccc3[nH]c1=O)Nc1cc(C(=O)OCc3ccccc3)ccc1N2 (centres undefined) | 38.9% | 53.6% | 64.9% | 87.8% | 54.3% | 83% | 78.5% | 49.2% | 66.6% | 86.8%
CC(C)=CCC[C@](C)(O)[C@H]1CC[C@]2(C)[C@@H]1CC[C@@H]1[C@@]3(C)C/C(=C/c4ccc(Br)cc4)C(=O)C(C)(C)[C@@H]3CC[C@]12C | 80.7% | 71.8% | 84.5% | 101% | 78.5% | 96.5% | 101% | 87.5% | 92.2% | 98.2%
COc1ccc(O)c(-c2cc(-c3ccc(Cl)cc3)c(C#N)c(=O)[nH]2)c1 | 33.5% | 62.3% | 68.3% | 106% | 74.4% | 82.8% | 78.5% | 73.4% | 58.7% | 62.5%
N#C/C(=C\c1ccc(-c2cccc(C(F)(F)F)c2)o1)c1nc(-c2ccco2)cs1 | 99.6% | 45.8% | 99.8% | 60.2% | 16.8% | 112% | 57.5% | 100% | 102% | 97.1%
CSc1ccc(N(C)c2nc(C)nc3c2CCC3)cc1 | 1.95% (active) | 23.5% | 12% | 33.2% | 38.2% | 19.5% | 31.3% | 5.43% (active) | 29.8% | 8.05% (active)
Nc1c2c(nc3ccc(Br)cc13)CC(c1ccccc1)CC2=O (centres undefined) | 27.1% | 17.8% | 44.7% | 49.2% | 68.7% | 63.6% | 36.7% | 14.7% | 30.9% | 11%
O=S(=O)(NCCNc1cc(-c2cn(-c3ccccc3)nc2-c2cccc(O)c2)ccn1)c1ccccc1 | 11.7% | 32.7% | 49.8% | 92.1% | 56.3% | 69.5% | 57.1% | 63.3% | 45.2% | 43.9%
N=c1c(S(=O)(=O)c2ccccc2)cc2c(=O)n3ccccc3nc2n1C1CCCC1 | 82.4% | 92.9% | 88.3% | 103% | 95.5% | 104% | 97% | 93.9% | 95.6% | 87.4%
C=C(C)[C@@H]1CC[C@]2(c3nnc(-c4ccncc4)o3)CC[C@]3(C)[C@H](CC[C@@H]4[C@@]5(C)CCC(=O)NC(C)(C)[C@@H]5CC[C@]43C)[C@@H]12 | 78.3% | 81.4% | 92.6% | 112% | 89.5% | 100% | 92.3% | 44.6% | 95.8% | 97.5%
N#C/C(=C\c1ccc(-c2ccc(Br)cc2)o1)c1nc(-c2cccs2)cs1 | 90.4% | 92.8% | 106% | 95.6% | 96.3% | 111% | 88.1% | 110% | 108% | 95%
COc1cc(/C=C/c2cc(/C=C/c3ccc(O)c(OC)c3)n(-c3ccccc3)c(=O)n2)ccc1O | 30.7% | 50.7% | 79.1% | 113% | 61.3% | 90.7% | 87% | 72.3% | 69.6% | 97.7%
Cc1cc(N(CCNc2ccnc3cc(Cl)ccc23)Cc2ccco2)nc(Cl)n1 | -14.5% (active) | -29.5% (active) | -26.6% (active) | -37.5% (active) | -59.7% (active) | -36.3% (active) | -72.1% (active) | -89.5% (active) | 6.7% (active) | -4.64% (active)
C=C(C)[C@@H]1CC[C@]2(CN)CC[C@]3(C)[C@H](CC[C@@H]4[C@@]5(C)CCC(=O)NC(C)(C)[C@@H]5CC[C@]43C)[C@@H]12 | -27.1% (active) | 37.9% | 66.5% | 97.8% | 70.7% | 92% | 70.3% | 88% | 84.1% | 70%
COC(=O)[C@]12CC[C@@H](C(=O)/C=C/c3cccnc3)[C@@H]1[C@H]1CC[C@@H]3[C@@]4(C)C/C(=C/c5cccnc5)C(=O)C(C)(C)[C@@H]4CC[C@@]3(C)[C@]1(C)CC2 | -14.1% (active) | -28.7% (active) | -34.3% (active) | -62.7% (active) | -39.2% (active) | -23.1% (active) | -87.9% (active) | -93.2% (active) | -49.1% (active) | -39.4% (active)
CN1CCN(c2nc(-c3csc(-c4cccs4)n3)cc3ccccc23)CC1 | 2.45% (active) | 13.3% | 75.6% | 87.7% | 57.9% | 90.8% | 23.1% | 39.9% | 71.3% | 70.8%
COC1=C(Br)C(=O)C(OC)=C(Br)C1=O | 42.7% | 101% | 105% | 113% | 96.8% | 110% | 111% | 91% | – | 104%
Nc1nc(N)c2nc3c(nc2n1)CCCCCCCCCC3 | 32.2% | 85.6% | 39.9% | 69.4% | 61.9% | 78.9% | – | 81.9% | 72.6% | 52.9%
C[N+](C)(CCCCCC[N+](C)(C)C1c2ccccc2-c2ccccc21)C1c2ccccc2-c2ccccc21 | 98.3% | 101% | 104% | 108% | 111% | 111% | – | 104% | 98.2% | 115%
O=C(Nc1ccc(/C=C2\SC(=O)N(Cc3ccc(OC(F)(F)F)cc3)C2=O)cc1)c1ccc(Cl)c([N+](=O)[O-])c1 | -0.106% (active) | -11.2% (active) | 87.5% | 85.5% | 31.4% | 93.7% | – | 48.2% | 72.1% | 73.6%
Nc1ccc(Br)cn1 | 98.9% | 101% | 102% | 93% | 101% | 103% | 110% | – | 99.5% | 103%
C=CC(=O)N[C@H](Cc1ccc(-c2cc(Cl)cc(Cl)c2)cc1)[C@H](O)[C@@H](O)C(=O)O | 81.6% | 82.7% | 90.9% | 96% | 96.9% | 78.6% | – | 101% | 95.5% | 101%
